According to PubChem BioAssay (NCATS):
Inconclusive results are not listed. The source made the active and inactive calls. Unless noted, calls follow the shape of the dose curve; as a rule, active = well fitted curve in the direction sought with a large enough effect; inconclusive = small, poorly fitted or top-dose-only effect, or another doubt; inactive = no such curve, though single readings can be large; an effect the other way counts as inactive or inconclusive.

Key:
UISO = experiment: qHTS assay to identify novel small-molecules to repurpose for Merkel cell carcinoma treatment (AID 1296009); conditions: MCC and control cell lines, CellTiter-Glo viability, 72 h; series mostly up to 46 µM; also: % is scaled to controls: 0 for no effect and ±100 for the full control effect; nearly all actives have a fitted effect of over 60% in size
In short: (§1)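 Viability readout: ATP luminescence (CellTiter-Glo) after 72 hr drug exposure at 37 degree celsius. Dose-response format was 8 points for NPC and 11 points for MIPE; data normalized to in-plate controls.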

WaGa = experiment: as above; conditions: MCC and control cell lines, CellTiter-Glo viability, 72 h; series mostly up to 46 µM
In short: as §1

C33A = experiment: Primary qHTS to identify gynecologic anti-cancer compounds using libraries of approved drugs and bioactive compounds (AID 1345084); conditions: Gynecologic cancer cell panel viability, ATPlite luminescence, 48 h; series mostly up to 57.5 µM; also: % is scaled to controls: 0 for no effect and ±100 for the full control effect; nearly all actives have a fitted effect of over 55% in size
In short: (§2)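 Measured: luminescence after ATPlite addition (15 min, RT). Exposure: 48 h, 37 C, 5% CO2.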

CASKI = experiment: as above; conditions: Gynecologic cancer cell panel viability, ATPlite luminescence, 48 h; series mostly up to 57.5 µM
In short: as §2

Es-2 = experiment: as above; conditions: Gynecologic cancer cell panel viability, ATPlite luminescence, 48 h; series mostly up to 57.5 µM
In short: as §2

HeLa = experiment: as above; conditions: Gynecologic cancer cell panel viability, ATPlite luminescence, 48 h; series mostly up to 57.5 µM
In short: as §2

Hek293T = experiment: as above; conditions: Gynecologic cancer cell panel viability, ATPlite luminescence, 48 h, control line for the selectivity index; series mostly up to 57.5 µM
In short: as §2

JEG-3 = experiment: as above; conditions: Gynecologic cancer cell panel viability, ATPlite luminescence, 48 h; series mostly up to 57.5 µM
In short: as §2

PA-1 = experiment: as above; conditions: Gynecologic cancer cell panel viability, ATPlite luminescence, 48 h; series mostly up to 57.5 µM
In short: as §2

SKOV3 = experiment: as above; conditions: Gynecologic cancer cell panel viability, ATPlite luminescence, 48 h; series mostly up to 57.5 µM
In short: as §2

Tov-21-G = experiment: as above; conditions: Gynecologic cancer cell panel viability, ATPlite luminescence, 48 h; series mostly up to 57.5 µM
In short: as §2

Tov112D = experiment: as above; conditions: Gynecologic cancer cell panel viability, ATPlite luminescence, 48 h; series mostly up to 57.5 µM
In short: as §2

CAOV3 = experiment: as above; conditions: Gynecologic cancer cell panel viability, ATPlite luminescence, 48 h; series mostly up to 57.5 µM
In short: as §2

OV90 = experiment: as above; conditions: Gynecologic cancer cell panel viability, ATPlite luminescence, 48 h; series mostly up to 57.5 µM
In short: as §2

[1] = Drug repurposing screens with cells derived from glioblastoma tumor samples (AID 1345199); conditions: GBM patient neurospheres viability, ATP luminescence, 48 h; also: nearly all actives have a fitted effect of over 40% in size; also: potency is read from the fitted curve at half-maximal effect; as to activity, negative = cell killing: % is scaled to controls: 0 for no effect and ±100 for the full control effect
In short: (§3)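 Primary testing used CD133+ neurospheres from four GBM patients, seven concentrations, 48 h exposure and ATP-based viability; confirmation added three slower-growing patient lines.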

astro = experiment: as above; conditions: viability, ATP luminescence, 48 h; series mostly up to 45.9 µM
In short: as §3

[2] = target: Nuclear receptor subfamily 1 group I member 2 (Rattus norvegicus) (UniProt Q9R1A7); experiment: qHTS assay for small molecule activators of the rat pregnane X receptor (rPXR) signaling pathway (AID 651751; call rule not given here; also: 0% is about no effect); conditions: rPXR reporter cells, luciferase (One-Glo), 24 h
Chain of Nuclear receptor subfamily 1 group I member 2 (Rattus norvegicus) (Q9R1A7 whole entry, looked up): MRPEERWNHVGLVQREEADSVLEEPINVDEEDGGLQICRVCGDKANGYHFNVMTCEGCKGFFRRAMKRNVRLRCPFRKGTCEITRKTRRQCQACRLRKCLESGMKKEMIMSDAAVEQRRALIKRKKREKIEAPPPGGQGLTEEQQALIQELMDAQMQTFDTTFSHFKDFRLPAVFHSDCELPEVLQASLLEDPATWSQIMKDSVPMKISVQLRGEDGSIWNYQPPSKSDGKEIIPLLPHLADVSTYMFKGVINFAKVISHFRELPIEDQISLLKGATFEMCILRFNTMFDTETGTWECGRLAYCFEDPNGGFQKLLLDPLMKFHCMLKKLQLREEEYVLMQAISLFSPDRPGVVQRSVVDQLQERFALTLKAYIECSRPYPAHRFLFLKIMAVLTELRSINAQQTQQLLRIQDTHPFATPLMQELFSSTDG

[3] = qHTS assay for small molecule activators of the human pregnane X receptor (PXR) signaling pathway (AID 720659; call rule not given here; also: 0% is about no effect)
[4] = at 45.9 µM (top of the series), tumour line B
[5] = at 45.9 µM (top of the series), tumour line D

c1ccc2nc(N3CCNCC3)ccc2c1
inactive: Potency (UISO) | Potency (WaGa) | Potency (C33A) | Potency (CASKI) | Potency (Es-2) | Potency (HeLa) | Potency (Hek293T) | Potency (JEG-3) | Potency (PA-1) | Potency (SKOV3) | Potency (Tov-21-G) | Potency (Tov112D)

CCCCCCCCC(=O)NCc1ccc(O)c(OC)c1
inactive: Potency (UISO) | Potency (WaGa) | Potency (CAOV3) | Potency (CASKI) | Potency (HeLa) | Potency (Hek293T) | Potency (JEG-3) | Potency (OV90) | Potency (Tov-21-G) | activity, negative = cell killing [1, 4] -1.62% | activity, negative = cell killing [1, 5] -6.9% | Potency (astro) | max response [2] 2.01% | outcome [3]
active: Potency ([1]; tumour line A) 12.6 µM

CNC(=O)NC(O)C(Cl)(Cl)Cl (stereo not drawn)
inactive: Potency (UISO) | Potency (WaGa) | Potency (C33A) | Potency (CASKI) | Potency (Es-2) | Potency (HeLa) | Potency (JEG-3) | Potency (OV90) | Potency (PA-1) | Potency (SKOV3) | Potency (Tov-21-G) | Potency (Tov112D) | activity, negative = cell killing [1, 4] -2.48% | activity, negative = cell killing [1, 5] 7% | activity, negative = cell killing ([1]; at 46 µM (top of the series), tumour line A) -5.01% | Potency (astro)

CCC(=O)C(CCN(C)C)(c1ccccc1)c1ccccc1
inactive: Potency (UISO) | Potency (C33A) | Potency (CAOV3) | Potency (CASKI) | Potency (Es-2) | Potency (HeLa) | Potency (Hek293T) | Potency (JEG-3) | Potency (OV90) | Potency (PA-1) | Potency (SKOV3) | Potency (Tov-21-G) | Potency (Tov112D)

CC(Cc1ccccc1)NCc1ccccc1Cl (stereo not drawn)
inactive: Potency (UISO) | Potency (WaGa) | Potency (C33A) | Potency (CASKI) | Potency (Es-2) | Potency (HeLa) | Potency (Hek293T) | Potency (JEG-3) | Potency (OV90) | Potency (PA-1) | Potency (SKOV3) | Potency (Tov-21-G) | Potency (Tov112D) | activity, negative = cell killing [1, 4] -13.4% | activity, negative = cell killing [1, 5] -38.9% | Potency (astro)
active: Potency ([1]; tumour line A) 14.1 µM

c1cc2c(c(N3CCNCC3)c1)OCCO2
inactive: Potency (UISO) | Potency (WaGa) | Potency (C33A) | Potency (CASKI) | Potency (Es-2) | Potency (HeLa) | Potency (Hek293T) | Potency (JEG-3) | Potency (OV90) | Potency (PA-1) | Potency (SKOV3) | Potency (Tov-21-G) | Potency (Tov112D) | activity, negative = cell killing [1, 4] -7.8% | activity, negative = cell killing [1, 5] -0.968% | Potency (astro)

CN1C(=O)CN=C(c2ccccc2)c2cc(Cl)ccc21
inactive: Potency (UISO) | Potency (WaGa) | Potency (C33A) | Potency (CASKI) | Potency (Es-2) | Potency (HeLa) | Potency (Hek293T) | Potency (JEG-3) | Potency (OV90) | Potency (PA-1) | Potency (Tov-21-G) | Potency (Tov112D) | activity, negative = cell killing [1, 4] -4.05% | activity, negative = cell killing [1, 5] -1.05%
